# Compound activity from PubChem BioAssay.
# RE007 growth inh: less growth of the S. pombe RE007 Vpr strain. S. pombe RE007 Vpr strain, BacTiter-Glo ATP luminescence, 24 h. Potency, µM (highest dose often 92.2 µM), most hits filed as inhibitors. hit rate 0.21% among 360,000. AID 651644; active means well fitted falling curve with a large enough effect; inconclusive means small, poorly fitted or top-dose-only effect; inactive means no such curve, though single readings can be large or run the other way; further: nearly all actives have a fitted effect of over 50% in size
#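 Fission yeast strain RE007, carrying one chromosomally integrated HIV-1 vpr copy, was seeded at OD 0.01 in PMG+AL medium with 23 nL pinned compound. After 24 h at 30 °C and 99% humidity, viability was read by BacTiter-Glo luminescence.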
# NS1 function inh: inhibitors of influenza NS1 protein function | Potency, µM (top dose mostly 46.1 µM) | hit rate 0.4% among 270,000 | AID 2326; calls by dose curve; further: actives are rising curves; nearly all actives have a fitted effect of over 50% in size
#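 OD600 was taken as the measure of yeast growth restored by compound in an NS1-expressing S. cerevisiae strain. Cells had been washed out of glucose medium and diluted 1:100 into galactose -URA medium, pH 6.0.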
# TbPYK inhibitor: inhibitors of Trypanosoma brucei pyruvate kinase; TbPYK enzyme, Kinase-Glo Plus ATP luminescence, 45 min; Potency, µM (highest dose often 76.8 µM), usual class: inhibitors; Q57TT1; hit rate 0.12% among 410,000; further: nearly all actives have a fitted effect of over 50% in size
#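 Quantitative HTS: titrated library compounds versus trypanosomal pyruvate kinase in TEA buffer (pH 7.2) containing KCl, MgCl2, BSA and Tween-20. Reactions were initiated with ADP, 130 uM final. Kinase-Glo Plus luminescence was read after 45 min at RT.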
# Giardia FBPA inh: blocks Giardia fructose-bisphosphate aldolase activity | AID 2451 | Potency, µM (series often up to 59.6 µM), hits mostly inhibitors | A8B2U2 | hit rate 0.71% among 290,000 | purified Giardia FBPA; further: nearly all actives have a fitted effect of over 55% in size
# Target sequence (A8B2U2 whole entry, looked up): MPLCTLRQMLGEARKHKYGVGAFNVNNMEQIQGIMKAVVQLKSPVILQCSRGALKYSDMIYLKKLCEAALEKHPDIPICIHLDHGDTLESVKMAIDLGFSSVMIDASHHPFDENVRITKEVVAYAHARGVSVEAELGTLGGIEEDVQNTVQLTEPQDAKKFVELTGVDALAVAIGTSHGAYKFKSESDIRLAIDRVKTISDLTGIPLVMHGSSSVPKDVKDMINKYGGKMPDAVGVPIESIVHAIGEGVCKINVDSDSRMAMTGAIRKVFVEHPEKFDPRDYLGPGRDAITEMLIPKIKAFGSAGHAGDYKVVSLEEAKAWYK
#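 40 nM FBPA preincubated 10 min at RT with compound (up to 57.5 uM final), then substrate plus GAPDH/TPI/NAD/arsenate coupling and diaphorase/resazurin added. Fluorescence read after 20 min at RT, 525/598 nm.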
# LmPK inh: blocks Leishmania mexicana pyruvate kinase activity; Q27686; hit rate 0.37% among 290,000; Potency, µM (top dose mostly 57.5 µM), hits mostly inhibitors; AID 1721; purified LmPK, Kinase-Glo ATP luminescence, 1 h
#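 0.1 nM LmPK, 0.5 mM PEP, 0.1 mM ADP; 50 mM imidazole pH 7.2, 7 mM MgCl2, 50 mM KCl; 1 h RT. Kinase-Glo luminescence readout, normalized to no-enzyme (full inhibition) and uninhibited wells.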
# Sm TGR block: blocks Schistosoma mansoni thioredoxin glutathione reductase. AID 485364. purified TGR, DTNB reduction, TNB absorbance 405 nm. Potency, µM (doses to about 114 µM), hits mostly inhibitors. hit rate 3% among 360,000. Q962Y6; further: nearly all actives have a fitted effect of over 60% in size
#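 TGR 20 nM + NADPH 100 uM (dispensed conc.), cpd preinc 15 min RT; start with NADPH (500 uM addition) then DTNB (15 mM addition). Kinetic TNB absorbance, 405 nm filter. Four-parameter Hill fit across titration.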
# A number is an active result; i = inactive; ? = inconclusive; nt = no result shown. Hits are enriched below; roughly 3.5% of the tested compounds scored in any of these assays. Unless noted, the call rests on the fitted dose curve; in most records, active means well fitted curve in the direction sought with a large enough effect; inconclusive means small, poorly fitted or top-dose-only effect, or another doubt; inactive means no such curve, though single readings can be large; an effect the other way counts as inactive or inconclusive.
SMILES,RE007 growth inh,NS1 function inh,TbPYK inhibitor,Giardia FBPA inh,LmPK inh,Sm TGR block
Cc1ccc(C(=O)Nc2ccc3c(c2)N(C)C(=O)c2ccccc2S3)cc1,nt,nt,i,nt,nt,i
Oc1ccccc1Cl,i,nt,i,nt,nt,nt
CC1CCCN(Cc2c(O)ccc3c(=O)c(-c4ccc(Cl)cc4)c(C(F)(F)F)oc23)C1 (stereo not given),nt,nt,i,nt,nt,i
Cc1cc(NS(=O)(=O)c2ccc(NC(=S)NC(=O)c3ccc(F)cc3)cc2)no1,i,i,i,i,i,?
COc1cccc(N2C(=O)CC(Nc3ccc(N4CCOCC4)cc3)C2=O)c1 (stereo not given),i,i,i,i,i,?
CC(C)CN1C(=O)/C(=C/c2ccco2)NC1=S,i,i,i,?,i,32µM
Cc1ccc(-n2nc(C(=O)N3CCN(c4cc(Cl)ccc4C)CC3)c(=O)n(C)c2=O)cc1,nt,nt,i,nt,nt,i
CC1=CC(=O)C=C(C)C1=NOS(=O)(=O)c1ccccc1,?,i,i,4µM,i,4µM
COc1cccc(CNC(=O)c2ccc(NC(=O)N3CCCCc4ccccc43)cc2)c1OC,nt,nt,i,nt,nt,i
O=c1cc(-c2ccc(F)cc2F)[nH]c2ccc(F)cc12,nt,nt,nt,i,nt,nt
Cc1cc(C)c(NC(=O)/C=C\C(=O)O)c([N+](=O)[O-])c1,32µM,i,i,i,i,16µM
COc1cc(C(=O)O/N=C2/C=CC(=O)C(C)=C2C)cc(OC)c1OC,i,i,i,4µM,i,i
O=C(CSc1n[nH]c(-c2ccccc2Cl)n1)N1CCN(c2ccccc2)CC1,nt,nt,i,nt,nt,i
C#CCNC(=O)C1=C[C@H](c2csc3ccccc23)C[C@H](OCc2ccc(CO)cc2)O1,i,i,i,i,i,i
Cc1occc1-c1n[nH]c(=S)n1-c1ccccc1,i,i,18µM,i,?,i
CCOc1cccc(C(=O)c2ccc(O)c(O)c2O)c1,nt,nt,nt,20µM,nt,nt
CCOC(=O)c1cnc2c(F)ccc(F)c2c1Sc1ccccc1,i,i,i,i,i,16µM
CCOC(=O)N1CCN(C(=O)CCl)CC1,i,i,i,i,i,40µM
CC(=O)n1cc([C@@H]2C=C(C(=O)NCc3ccccc3)O[C@H](OCCCCO)C2)c2ccccc21,i,i,i,i,i,50µM
O=C(C1=C(O)C(=O)N(CCN2CCOCC2)C1c1ccc(F)cc1)c1cccs1 (stereo not given),i,i,i,i,i,i
CN(C)C(=S)Nc1ccc(N2CCOCC2)cc1,i,i,i,i,i,i
N#Cc1c(SCC(=O)Nc2nccs2)nc2c(c1-c1ccco1)CCCC2,i,?,i,i,i,45µM
Cc1ccc(C(=O)Nc2nc3ccc(S(C)(=O)=O)cc3s2)o1,?,i,i,i,14µM,i
CC(C)(C)c1cc(C(=O)NN)n(Cc2ccc(F)cc2)n1,i,?,i,i,i,i
O=C1N=c2ccccc2=C1c1c(O)n(-c2cccc(F)c2)[nH]c1=O,i,i,?,?,i,22µM
SMILES,RE007 growth inh,NS1 function inh,TbPYK inhibitor,Giardia FBPA inh,LmPK inh,Sm TGR block
O=C(NCC(c1ccco1)N1CCc2ccccc2C1)c1cccc([N+](=O)[O-])c1 (stereo not given),i,nt,i,nt,nt,39.8µM
COc1ccc(C(=O)Oc2c(Sc3ccc(Cl)cc3)c(C)nn2C(C)(C)C)cc1OC,nt,nt,i,nt,nt,i
COc1cc(OC)c(NC(=O)Cn2c(=O)cc(C)c3c(C)nn(-c4ccc(C)cc4)c32)cc1Cl,nt,nt,i,nt,nt,i
COc1ccc(C2=NC3(CCCCCC3)N(CC(=O)Nc3ccc(C)c(C)c3)C2=O)cc1,nt,nt,i,nt,nt,i
Nc1ccc(C(=O)N/N=C\C=C\c2cccc([N+](=O)[O-])c2)cc1,i,nt,i,i,i,i
Cn1cnc([N+](=O)[O-])c1S(=O)(=O)Oc1ccccc1,i,nt,i,nt,nt,nt
CCC(=O)OCCNc1cc(Sc2nc3ccccc3s2)c2nonc2c1[N+](=O)[O-],?,i,i,?,i,0.25µM
CCn1c(SCC(=O)N2CCCCC2C)nnc1-c1ccco1 (stereo not given),i,i,i,i,i,45µM
Cc1ccc(NC(=O)C2CCCN(S(=O)(=O)c3c(C)nn(C)c3C)C2)c(C)c1 (stereo not given),nt,nt,i,nt,nt,i
Oc1ccc(CN2CCC(Cc3ccccc3)CC2)c2cccnc12,i,nt,i,i,i,7.94µM
COc1ccc(CCNC(=O)CS(=O)Cc2nc(-c3cccs3)oc2C)cc1OC (stereo not given),i,i,i,nt,i,22µM
CCOC(=O)c1cnc2c(C)cc(C)cc2c1Nc1cccc(C(=O)O)c1,nt,nt,i,nt,nt,i
CCN1CCN(C(=O)CS(=O)Cc2nc(-c3ccc(OC)cc3)oc2C)CC1 (stereo not given),i,i,i,i,i,?
COc1cccc(C2=NO[C@@H]3C(=O)N(c4ccc5c(c4)OCCO5)C(=O)[C@H]23)c1OC,i,i,i,?,i,40µM
O=C(Nc1ccc(Cl)cc1)Nc1ccccc1Sc1ncc([N+](=O)[O-])s1,i,i,i,i,i,4.5µM
O=C(c1ccc(F)cc1)N1CCC(c2nc(-c3ccc(S(=O)(=O)N4CCCC4)cc3)no2)CC1,nt,nt,i,nt,nt,i
Cc1ccc(NC(=O)C(=O)NCC(c2cccnc2)N2CCN(Cc3ccccc3)CC2)cc1F (stereo not given),nt,nt,i,nt,nt,i
COc1ccc(-c2cc(C(F)(F)F)nc(SCC(=O)NCC(C)C)n2)cc1OC,nt,nt,i,nt,nt,i
O=C(Cn1nc(CNc2ccc(Br)cc2)[n+]2c1CCCCC2)c1ccc([N+](=O)[O-])cc1,i,i,i,i,i,50µM
COc1ccc(CCn2c(C)cc(C(=O)CCl)c2C)cc1OC,i,nt,i,i,i,11µM
Cc1ccc(C)c(S(=O)(=O)ON2C(=O)c3ccccc3C2=O)c1,i,i,?,i,?,0.89µM
